Measurements from PubChem BioAssay (NCI).
The panel holds about 79,000 compounds, 15% with a hit somewhere; the sample as a whole holds those more often. Rule as the data show it: active = growth inhibition above about 70%; inactive = the rest.

What was measured:
[1] = NCI Yeast Anticancer Drug Screen. Data for the rad50 strain (AID 155);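 also: 0% = growth of vehicle-only cultures of the same strain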; settings: S. cerevisiae rad50 strain growth inhibition; at 50.0 µM; active compounds read high
In short: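 Vehicle-treated cultures provide the reference for the growth inhibition reported for compound-exposed, repair-deficient yeast.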

[2] = NCI Yeast Anticancer Drug Screen. Data for the mec2-1 strain (AID 157); settings: S. cerevisiae mec2-1 strain, at 50.0 µM, active compounds read high
In short: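 mec2-1 yeast strain, carrying an alteration in DNA damage repair or cell cycle control, was exposed to compounds; growth inhibition was measured relative to vehicle-treated controls.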

[3] = NCI Yeast Anticancer Drug Screen. Data for the sgs1 mgt1 strain (AID 161);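 also: 0% = growth of cultures given vehicle only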; settings: S. cerevisiae sgs1 mgt1 strain, at 50.0 µM, active compounds read high
In short: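 Percent growth inhibition was derived by comparing compound-exposed mutant yeast with vehicle-exposed cultures. The strain carries alterations in DNA damage repair.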

[4] = NCI Yeast Anticancer Drug Screen. Data for the cln2 rad14 strain (AID 165);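 also: 0% = growth equal to vehicle treated cultures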; settings: S. cerevisiae cln2 rad14 strain, at 50.0 µM, active compounds read high
In short: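 Yeast carrying cln2 and rad14 alterations (cell cycle control and DNA damage repair) were exposed to compounds. Growth inhibition was measured against vehicle-treated controls.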

[5] = NCI Yeast Anticancer Drug Screen. Data for the bub3 strain (AID 167); settings: S. cerevisiae bub3 mutant strain, at 50.0 µM, active compounds read high
In short: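 Mutant yeast screening strain plus compound; vehicle-treated cultures serve as the 0% inhibition reference.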

[6] = NCI Yeast Anticancer Drug Screen. Data for the mlh1 rad18 strain (AID 175); settings: S. cerevisiae mlh1 rad18 strain growth inhibition; at 50.0 µM; active compounds read high
In short: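 Growth inhibition of the yeast strain was measured after compound exposure and expressed relative to vehicle-treated controls. The strain carries defined defects in DNA damage repair.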

Measured: growth inhibition

O=C(O)CCC(=O)Oc1ccccc1
inactive: [1] -17.6% | [2] 11.2% | [3] 13.2% | [4] 31.6% | [5] 9.6% | [6] 44.5%

COc1ccc2c(=O)c(-c3ccc(OC)c(OC)c3)c(C)oc2c1
inactive: [1] -0.7% | [2] -1.5% | [3] 13.1% | [4] 7.5% | [5] -31.4% | [6] -4.85%

CC(=O)Oc1ccc(-c2c3ccccc3cc3c2ccc2ccccc23)cc1
inactive: [1] 1.75% | [2] -10.4% | [3] -9.85% | [4] -5.05% | [5] -2.7% | [6] -28.3%

CCOC(=O)N[n+]1ccccc1
inactive: [1] 1.65% | [2] 8.2% | [3] 4.35% | [4] -3.4% | [5] 10.8% | [6] 8.1%

Cc1nc(C)c(N2CCN(C(=O)O)CC2)c(=O)[nH]1
inactive: [1] -23.6% | [2] -10.9% | [3] -16% | [4] 9.85% | [5] 5.15% | [6] -58.4%

O=C1c2c(ccc3c2CCCC3)CC12Cc1ccccc1C2
inactive: [1] 8.9% | [2] -4.45% | [3] 9.25% | [4] -2.75% | [5] 4.8% | [6] 4.7%

CCCOC(=O)c1ccnc(C(=O)OCCC)c1
inactive: [1] 4.85% | [2] 4.85% | [3] -1.2% | [4] -16.2% | [5] -9.9% | [6] -13.6%

COC1/C=C\OC2(C)Oc3c(C)c(O)c4c(O)c(c(/C=N\NC(=O)CC(=O)N/N=C/c5c6c(O)c7c(O)c(C)c8c(c7c5O)C(=O)C(C)(O/C=C/C(OC)C(C)C(OC(C)=O)C(C)C(O)C(C)C(O)C(C)/C=C/C=C(C)C(=O)N6)O8)c(O)c4c3C2=O)NC(=O)/C(C)=C\C=C/C(C)C(O)C(C)C(O)C(C)C(OC(C)=O)C1C (stereo not given)
inactive: [1] -4.5% | [2] 6.3% | [3] -2.2% | [4] -5.4% | [5] 6.75% | [6] -16.4%

N#C/C(=C\c1ccccc1)c1ccc(F)cc1F
inactive: [1] 33.2% | [2] 30.6% | [3] 6.15% | [4] 6.55% | [5] 6.55% | [6] 9.7%

COCCNC(=O)C(C)O (stereo not given)
inactive: [1] 1.7% | [2] 3.95% | [3] -4.9% | [4] 19.2% | [5] 17.1% | [6] 6.15%

O=c1[nH]nc(SCc2ccccc2)c(=O)n1C(c1ccccc1)c1ccccc1
inactive: [1] 26.4% | [2] 12.4% | [3] 18.6% | [4] 28.2% | [5] 8.05% | [6] 5.3%

CCOC(=O)c1nc(N(C)C)oc(=O)c1C
inactive: [1] 25.1% | [2] 33.1% | [3] 28.1% | [4] -0.7% | [5] 18.6% | [6] 13.6%

OC1C=CC2CCC1C2 (stereo not given)
inactive: [1] -4.85% | [2] 7.15% | [3] -16.4% | [4] 6% | [5] 10.8% | [6] 5.2%

CCCCCCCCCCCCCCCc1nnc(SC)s1
inactive: [1] -22.6% | [2] -39% | [3] -14.9% | [4] 15.3% | [5] -3.15% | [6] 11.2%

C#CCCOC1(OC)N=NC(C)(C)O1 (stereo not given)
inactive: [1] 1.05% | [2] 0.9% | [3] -6.95% | [4] 12.3% | [5] -2.65% | [6] -24.6%

CCC(C)C=O (stereo not given)
inactive: [1] 3.9% | [2] -6.3% | [3] -9.2% | [4] 2.2% | [5] 10.4% | [6] -8.3%

COC(=O)C(CCc1ccc([N+](=O)[O-])cc1)(CCc1ccc([N+](=O)[O-])cc1)C(C)=O
inactive: [1] 5.9% | [2] -10% | [3] 4.55% | [4] -19.9% | [5] 19.7% | [6] 28.6%

CC(=O)/C(=C/n1ccc(=O)[nH]c1=S)C(=O)Nc1ccc(Cl)cc1
inactive: [1] -32% | [2] -7.6% | [3] 4.7% | [4] 11.7% | [5] -20.4% | [6] 3.4%

CCC(C)CCC(=O)C(C)C=O (stereo not given)
inactive: [1] -0.8% | [2] -7.3% | [3] 3% | [4] -5.9% | [5] -6.2% | [6] -3.85%

O=C(O)c1cccc(S(=O)(=O)NCCO)c1
inactive: [1] -11.3% | [2] -8.25% | [3] -20.8% | [4] -1.9% | [5] -36.1% | [6] 8.5%
